The text below walks through data of PubChem BioAssay (NCI).

Values joined by “and” are separate entries in the source; they are usually repeats but may differ in a detail not shown here. Identical values can stand only once. About 83,000 compounds went through this panel and 20% of them were active in at least one assay; those are over-represented in the sample as a whole.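 Single-dose data. Exposure time 48 hours. Values below 10 considered active.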 Active and inactive are the calls of the source.

This assay has as its system TK-10 renal. As to the kind of experiment: NCI-60 one-dose screen, 48 h (100 = growth as untreated, 0 = no growth, -100 = all killed). The following applies: 10 µM unless noted.
For the compound `CCOc1cc2c(cc1O)C(=O)C[C@@H]1[C@@H]2CC[C@]2(C)[C@@H](O)CC[C@@H]12`, the growth was 38.8% [100 µM] (inactive) and -2.4% [100 µM] (active).
The same measure for `CCC/C(Cl)=N\OC(=O)Nc1ccc(F)cc1`: -100% [100 µM] (active); for `CC1=CCC2C3(C)CCC2(C(C)C)C1C3` (stereo not given) (tested in a mixture with another compound): 17.7% [100 µM] (inactive) and -89.5% [100 µM] (active).
On to `ClC(Cl)(Cl)C1CCOC1n1nnc2ccccc21` (stereo not given), for which the growth is 73% [100 µM] (inactive) and 16.8% [100 µM] (inactive).
As for `C#CCn1c2c(c3ccccc3c1=O)C(=O)c1ccccc1-2`, the growth was 17.2% [100 µM] (inactive) and -69.9% [100 µM] (active).
The same measure for `N#CC1=C(N)OC(c2cccc([N+](=O)[O-])c2)C1(C#N)C#N` (stereo not given): -66.6% [100 µM] (active) and -87.5% [100 µM] (active); for `N#CC12COC3(CCCCC3C1(C#N)C#N)OC2=N` (stereo not given): 41.4% [100 µM] (inactive).
Take `CCOC(=O)/C(C#N)=C(/NNc1ccccc1)c1ccncc1C(=O)O`: the growth was 79.5% [100 µM] (inactive) and -58% [100 µM] (active).
Take `CC(=O)OC(C)c1cc2c(s1)C(=O)c1ccsc1C2=O` (stereo not given): the growth was -61.4% [100 µM] (active) and -100% [100 µM] (active).
For the compound `O=c1c(-c2ccc3c(c2)OCO3)coc2c3c(ccc12)OCO3`, the growth was -27.5% [100 µM] (active) and -100% [100 µM] (active).
For `CCC1CC(C)C(O)/C=C/C=C/CC(C)OC(=O)CC(O)C(OC)C1OC1OC(C)CC(O)(C(C)=O)C1O` (stereo not given), the growth was 62.1% [100 µM] (inactive) and 38.8% [100 µM] (inactive).
As for `C=C1C(=O)OC2C1CC(O)/C(C)=C\CCC1(C)OC21` (stereo not given), the growth was 76.7% [100 µM] (inactive) and -65% [100 µM] (active).
With `Cc1ccc(/C=N/Nc2cc(C)c3ccccc3n2)s1`, the growth is -63.7% [100 µM] (active) and -75.8% [100 µM] (active).
On to `CC1(C)CC2(C)OC(=N)C1(C#N)C2(C#N)C#N` (stereo not given), for which the growth was -89.5% [100 µM] (active) and -77.9% [100 µM] (active).
To `CC(=O)c1cc2c(s1)C(=O)c1sccc1C2=O` belongs -14.4% [100 µM] (active) and -100% [100 µM] (active).
Regarding `Cc1c2c(c(O)c3c(O)cccc13)C(=O)C1(O)C(O)=C(C(=O)NCNc3ccc(C(N)=O)cn3)C(=O)C(N(C)C)C1C2` (stereo not given), the growth was -70% [100 µM] (active) and -74.7% [100 µM] (active).
With `CCCCCCCCCc1cc(=O)c2c(O)cc(O)cc2o1`, the growth was -87.9% [100 µM] (active) and -100% [100 µM] (active).
To `CC(C)=CCC/C(C)=C/CC/C(C)=C/CSc1ccc(Cl)cc1C(=O)O` belongs -67.3% [100 µM] (active) and 28.4% [100 µM] (inactive); to `Oc1ccc(/C=C/c2cc(O)cc3c2C(c2cc(O)cc(O)c2)C(c2ccc(O)c(O)c2)O3)cc1` (stereo not given), -15.5% [100 µM] (active) and -12.5% [100 µM] (active).
In the case of `Oc1ccccc1-c1n[nH]c(-c2ccccc2O)n1`, the growth is 46.3% [100 µM] (inactive) and 4.42% [100 µM] (active).
Regarding `CC12NC(=C(C#N)C#N)C(C#N)=C3NC(N)=C(C#N)C(=C31)Oc1ccccc12` (stereo not given), the growth was 22.5% [100 µM] (inactive) and -82.1% [100 µM] (active).
To `CCOC(=O)C1(C#N)C(=O)c2cc[n+](CC[n+]3ccc4c(c3)C(=O)C(C#N)(C(=O)OCC)C4=O)cc2C1=O` (stereo not given) belongs 141% [100 µM] (inactive) and 101% [100 µM] (inactive).
As for `CC(C)(C)N/N=C(\C(=O)Nc1ccc([N+](=O)[O-])cc1[N+](=O)[O-])c1nc2ccc([N+](=O)[O-])cc2[nH]c1=O`, the growth was 97.2% [100 µM] (inactive) and 67.6% [100 µM] (inactive).
Consider `COc1cc2c(cc1O)Cc1c-2[n+](C)cc2cc(OC)c(OC)cc12`, for which the growth is 89.2% [100 µM] (inactive) and 4.86% [100 µM] (active).
For the compound `O=c1c2ncn(C3CCCCO3)c2n(-c2ccccc2)c(=S)n1-c1ccccc1` (stereo not given), the growth is 20.1% [100 µM] (inactive) and 23.9% [100 µM] (inactive).
